Experimental findings from ChEMBL document CHEMBL2218924, “A broad activity screen in support of a chemogenomic map for kinase signalling research and drug discovery” (Biochem J, 2013) are described below.

Test [1] has as its target Ribosomal protein S6 kinase alpha-1 (Homo sapiens) (UniProt Q15418). The following applies: at 1 µM.
Test [2] shares this target. The following applies: at 10 µM.
Test [3] concerns the target Ribosomal protein S6 kinase alpha-3 (Homo sapiens) (UniProt P51812). The settings on record: at 1 µM.
Test [4] shares this target. The following applies: at 10 µM.
Test [5] addresses Ribosomal protein S6 kinase alpha-2 (Homo sapiens) (UniProt Q15349). The following applies: at 1 µM.
Test [6] has the same target. The settings on record: at 10 µM.
Test [7] deals with Ribosomal protein S6 kinase alpha-6 (Homo sapiens) (UniProt Q9UK32). The settings on record: at 1 µM.
Test [8] shares this target. The settings on record: at 10 µM.
The target in test [9] is Mitogen-activated protein kinase 14 (Homo sapiens) (UniProt Q16539). The settings on record: at 1 µM.
For test [10] the target is unchanged. The settings on record: at 10 µM.

Chain of Ribosomal protein S6 kinase alpha-2 (Homo sapiens) (Q15349 whole entry): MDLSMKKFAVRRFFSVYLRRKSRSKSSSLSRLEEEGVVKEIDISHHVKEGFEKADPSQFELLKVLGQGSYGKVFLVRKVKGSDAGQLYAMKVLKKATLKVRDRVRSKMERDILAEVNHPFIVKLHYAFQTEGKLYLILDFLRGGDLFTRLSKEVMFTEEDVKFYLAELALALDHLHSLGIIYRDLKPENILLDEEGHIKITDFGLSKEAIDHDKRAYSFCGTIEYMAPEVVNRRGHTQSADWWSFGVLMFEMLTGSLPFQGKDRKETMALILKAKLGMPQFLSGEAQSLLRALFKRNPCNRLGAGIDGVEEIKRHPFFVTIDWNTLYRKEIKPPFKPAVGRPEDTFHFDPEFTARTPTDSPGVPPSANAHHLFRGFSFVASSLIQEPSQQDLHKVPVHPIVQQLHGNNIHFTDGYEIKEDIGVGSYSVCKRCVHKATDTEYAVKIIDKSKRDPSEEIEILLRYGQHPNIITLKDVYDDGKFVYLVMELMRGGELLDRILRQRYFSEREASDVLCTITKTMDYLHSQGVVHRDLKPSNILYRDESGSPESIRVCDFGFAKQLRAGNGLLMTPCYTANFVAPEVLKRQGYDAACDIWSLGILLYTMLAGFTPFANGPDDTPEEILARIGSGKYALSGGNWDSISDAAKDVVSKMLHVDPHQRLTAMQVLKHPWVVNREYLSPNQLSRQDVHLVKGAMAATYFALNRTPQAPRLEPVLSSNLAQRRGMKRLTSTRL
Chain of Ribosomal protein S6 kinase alpha-1 (Homo sapiens) (Q15418 whole entry): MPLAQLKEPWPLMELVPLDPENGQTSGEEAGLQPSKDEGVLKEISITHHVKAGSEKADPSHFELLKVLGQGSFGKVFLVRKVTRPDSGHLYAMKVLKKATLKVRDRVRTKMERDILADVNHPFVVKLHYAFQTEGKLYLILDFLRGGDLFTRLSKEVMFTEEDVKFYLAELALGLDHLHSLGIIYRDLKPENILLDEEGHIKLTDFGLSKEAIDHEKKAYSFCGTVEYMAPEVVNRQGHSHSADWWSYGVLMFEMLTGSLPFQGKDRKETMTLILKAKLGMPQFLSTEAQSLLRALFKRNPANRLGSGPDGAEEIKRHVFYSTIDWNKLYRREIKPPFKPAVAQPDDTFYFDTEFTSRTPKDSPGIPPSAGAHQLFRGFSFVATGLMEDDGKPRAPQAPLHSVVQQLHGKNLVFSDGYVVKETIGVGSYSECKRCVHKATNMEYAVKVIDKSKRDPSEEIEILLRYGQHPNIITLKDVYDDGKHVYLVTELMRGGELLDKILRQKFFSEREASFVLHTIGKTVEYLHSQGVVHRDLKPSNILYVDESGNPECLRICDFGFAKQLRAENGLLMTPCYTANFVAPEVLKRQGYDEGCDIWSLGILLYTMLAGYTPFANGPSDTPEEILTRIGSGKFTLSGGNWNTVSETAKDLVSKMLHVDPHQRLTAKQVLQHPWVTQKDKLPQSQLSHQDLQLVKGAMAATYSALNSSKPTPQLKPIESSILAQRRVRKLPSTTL
Chain of Ribosomal protein S6 kinase alpha-3 (Homo sapiens) (P51812 whole entry): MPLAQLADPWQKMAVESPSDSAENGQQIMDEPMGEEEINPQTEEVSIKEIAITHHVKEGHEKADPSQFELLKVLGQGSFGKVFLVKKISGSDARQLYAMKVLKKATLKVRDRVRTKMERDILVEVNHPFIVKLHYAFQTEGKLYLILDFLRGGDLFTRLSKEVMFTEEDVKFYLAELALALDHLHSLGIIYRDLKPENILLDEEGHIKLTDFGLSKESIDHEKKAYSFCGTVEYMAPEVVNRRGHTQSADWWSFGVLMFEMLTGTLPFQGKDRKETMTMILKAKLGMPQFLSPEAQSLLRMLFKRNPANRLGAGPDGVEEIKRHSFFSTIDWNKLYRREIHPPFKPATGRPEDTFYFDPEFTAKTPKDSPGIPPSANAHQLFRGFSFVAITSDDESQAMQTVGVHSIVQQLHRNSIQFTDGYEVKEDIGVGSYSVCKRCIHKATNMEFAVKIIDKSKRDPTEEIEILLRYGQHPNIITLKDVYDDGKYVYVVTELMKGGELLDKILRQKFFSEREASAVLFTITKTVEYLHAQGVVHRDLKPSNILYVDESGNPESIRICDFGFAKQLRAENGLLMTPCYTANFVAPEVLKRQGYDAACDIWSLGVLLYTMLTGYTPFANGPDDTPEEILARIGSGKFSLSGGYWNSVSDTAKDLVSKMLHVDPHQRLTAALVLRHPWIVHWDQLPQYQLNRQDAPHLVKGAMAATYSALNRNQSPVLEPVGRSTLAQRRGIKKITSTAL
Chain of Mitogen-activated protein kinase 14 (Homo sapiens) (Q16539 whole entry): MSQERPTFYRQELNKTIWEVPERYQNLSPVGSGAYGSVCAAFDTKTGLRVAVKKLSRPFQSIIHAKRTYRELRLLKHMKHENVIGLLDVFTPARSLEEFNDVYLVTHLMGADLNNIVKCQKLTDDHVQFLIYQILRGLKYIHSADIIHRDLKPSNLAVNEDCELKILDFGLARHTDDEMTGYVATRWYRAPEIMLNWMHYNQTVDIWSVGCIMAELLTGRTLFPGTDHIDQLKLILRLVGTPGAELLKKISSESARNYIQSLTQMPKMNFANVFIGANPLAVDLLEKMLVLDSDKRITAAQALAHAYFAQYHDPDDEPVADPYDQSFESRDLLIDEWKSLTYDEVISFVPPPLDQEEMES
Chain of Ribosomal protein S6 kinase alpha-6 (Homo sapiens) (Q9UK32 whole entry): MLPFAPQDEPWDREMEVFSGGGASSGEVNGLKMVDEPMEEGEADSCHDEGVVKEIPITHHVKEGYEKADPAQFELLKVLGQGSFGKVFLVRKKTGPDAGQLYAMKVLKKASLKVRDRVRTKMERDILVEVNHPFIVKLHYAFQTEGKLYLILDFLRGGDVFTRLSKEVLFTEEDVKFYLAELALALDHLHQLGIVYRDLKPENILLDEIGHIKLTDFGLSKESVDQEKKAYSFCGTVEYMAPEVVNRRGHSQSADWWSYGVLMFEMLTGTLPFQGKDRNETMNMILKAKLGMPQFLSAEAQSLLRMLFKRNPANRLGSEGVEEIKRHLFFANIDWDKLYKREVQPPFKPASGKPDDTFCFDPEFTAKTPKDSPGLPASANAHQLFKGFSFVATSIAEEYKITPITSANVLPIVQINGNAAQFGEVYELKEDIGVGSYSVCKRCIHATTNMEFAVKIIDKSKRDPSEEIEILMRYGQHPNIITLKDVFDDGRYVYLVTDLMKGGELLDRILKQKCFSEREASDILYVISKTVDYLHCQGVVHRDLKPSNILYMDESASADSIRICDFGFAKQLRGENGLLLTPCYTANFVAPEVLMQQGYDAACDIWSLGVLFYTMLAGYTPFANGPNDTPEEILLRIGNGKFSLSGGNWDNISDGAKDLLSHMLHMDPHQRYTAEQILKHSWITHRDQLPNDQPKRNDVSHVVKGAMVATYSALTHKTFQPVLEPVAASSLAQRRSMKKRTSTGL

As to `Cc1nc(-c2ccccc2)c(-c2ccncc2)o1`, the residual activity came to 88% in test [1]; 97% in test [2]; 60% in test [3]; 64% in test [4]; 100% in test [5]; 92% in [6]. In addition, the residual activity in test [7] was 81%; in test [8] it was 117%; in test [9] it was 57%; in test [10], 14%.

Regarding `O=c1c2ccccc2[nH]c(=S)n1CCN1CCC(=C(c2ccc(F)cc2)c2ccc(F)cc2)CC1`, the residual activity stood at 113% in [1]; 61% in [2]; 79% in test [3]; 50% in test [4]; 119% in [5]; 100% in test [6]. For the same compound, the residual activity is 114% in test [7], 91% in test [8], 97% in [9] and 104% in [10].

As to `Nc1cccc(-c2cc3c(Oc4cccc(O)c4)ncnc3[nH]2)c1`, the residual activity came to 97% in test [1]; 68% in [2]; 68% in test [3]; 32% in [4]; 76% in test [5]; 27% in test [6]. Besides, the residual activity in [7] came to 56%; in test [8], 41%; in test [9] it was 54%; in test [10] it was 11%.

With `O=C1NC(=O)/C(=C\c2ccc3nccnc3c2)S1`, the residual activity in [1] stood at 112%; in test [2] it was 83%; in test [3] it was 61%; in test [4], 35%; in test [5], 114%; in test [6] it was 78%. Moreover, the residual activity was 101% in test [7], 99% in test [8], 82% in test [9] and 91% in test [10].

Consider `CO[C@H]1[C@@H](OC)C[C@H](C)[C@@H](OC)C2=CC(=O)C=C(NC(=O)/C(C)=C/C=C/[C@H](OC)[C@@H](OC(N)=O)/C(C)=C/[C@@H]1C)C2=O`, for which the residual activity is 115% in test [1]; 84% in test [2]; 50% in test [3]; 36% in [4]; 93% in [5]; 104% in test [6]. Also, the residual activity in test [7] amounted to 113%; in test [8], 91%.

Consider `CO[C@@H]1[C@H](N(C)C(=O)c2ccccc2)C[C@H]2O[C@]1(C)n1c3ccccc3c3c4c(c5c6ccccc6n2c5c31)C(=O)NC4`, for which the residual activity in test [1] stood at 0%; in [2], 1%; in test [3], 1%; in test [4], 0%; in [5], 1%; in [6], 0%. In addition, the residual activity in test [7] was determined as 0%; in test [8], 3%; in [9], 71%; in test [10], 78%.

With `O=C(Nc1cccc(Nc2cc(Nc3cccc(C(F)(F)F)c3)ncn2)c1)C1CC1`, the residual activity in test [1] was 105%; in test [2] it was 79%; in test [3], 106%; in test [4] it was 66%; in test [5] it was 99%; in test [6], 55%. The residual activity in test [7] was 103%; in [8], 99%; in test [9] it was 80%; in test [10], 40%.

Turning to `CC(=O)O/N=C1\C(=C2\C(=O)Nc3cc(Br)ccc32)Nc2ccccc21`, the residual activity in test [1] came out at 105%; in test [2], 59%; in [3], 40%; in test [4], 28%; in test [5], 71%; in test [6], 34%. For the same compound, the residual activity in [7] was 74%; in test [8] it was 89%; in test [9], 88%; in test [10] it was 85%.

As to `CN(C)c1ccc(/C=C2\C(=O)Nc3ccccc32)cc1`, the residual activity amounted to 66% in [1]; 34% in test [2]; 47% in test [3]; 16% in test [4]; 74% in test [5]; 25% in [6]. The residual activity in [7] was found to be 91%; in [8], 40%; in test [9] it was 102%; in [10], 106%.

For `Oc1ccc(-c2nc(-c3ccc(F)cc3)c(-c3ccncc3)[nH]2)cc1`, the residual activity in test [1] was 117%; in test [2], 83%; in test [3], 55%; in [4], 45%; in [5], 105%; in [6] it was 68%. Further, the residual activity in [7] turned out to be 88%; in test [8], 92%.

`O=C1NC(=O)c2cc(Nc3ccc(F)cc3)c(Nc3ccc(F)cc3)cc21`: the residual activity in [1] was 87%; in test [2], 91%; in test [3], 123%; in [4], 77%; in [5], 103%; in test [6], 78%. The residual activity in [7] turned out to be 101%; in [8], 100%; in test [9] it was 57%; in test [10], 23%.

`Cc1nc2cc3nc(-c4cccs4)cnc3cc2n1C`: the residual activity stood at 115% in test [1]; 89% in test [2]; 102% in [3]; 75% in [4]; 107% in test [5]; 83% in test [6]. The residual activity amounted to 101% in [7], 84% in test [8], 114% in test [9] and 112% in [10].

In the case of `Cn1cnc2cc3c(Nc4cccc(Br)c4)ncnc3cc21`, the residual activity came out at 97% in [1]; 92% in [2]; 108% in test [3]; 93% in test [4]; 101% in [5]; 70% in test [6]. For the same compound, the residual activity in test [7] was 115%; in [8] it was 68%; in test [9], 64%; in test [10], 25%.

As for `Nc1ccc2ncnc(NCCc3ccc(Oc4ccccc4)cc3)c2c1`, the residual activity in test [1] was determined as 58%; in [2], 41%; in test [3], 49%; in [4], 45%; in test [5], 89%; in test [6] it was 65%. The residual activity in [7] worked out at 66%; in test [8] it was 77%; in test [9], 90%; in test [10], 91%.

For `CCC(=O)Nc1ccc2ncnc(Nc3cccc(Br)c3)c2c1`, the residual activity in [1] is 119%; in test [2] it was 84%; in test [3], 120%; in test [4], 91%; in test [5], 99%; in test [6], 71%. Further, the residual activity in test [7] amounted to 124%; in test [8], 82%; in [9], 78%; in [10], 50%.

For the compound `N#CCCc1ccc2c(c1)-c1[nH]c3ccc([N+](=O)[O-])cc3c1CC(=O)N2`, the residual activity stood at 45% in [1]; 24% in test [2]; 9% in test [3]; 3% in test [4]; 8% in test [5]; 1% in test [6]. Also, the residual activity in test [7] was determined as 16%; in test [8], 5%.

Regarding `Oc1ccc(Nc2nc(-c3ccc(Cl)cc3)cs2)cc1`, the residual activity is 113% in test [1]; 103% in [2]; 75% in test [3]; 86% in [4]; 91% in [5]; 80% in [6]. Also, the residual activity stood at 93% in [7], 113% in test [8], 89% in test [9] and 35% in [10].
